Growth inhibition call data for 66 compounds are collected here from the antibiotic and cytotoxicity screens of Wong et al. (2023).

The whole screen tested about 39,000 compounds, of which about 500 (1.3%) were called active. The entries come from a sample that favours actives as a whole.

In this experiment the test system is S. aureus RN4220. The experiment is described as follows: growth inhibition call (relative growth <= 0.2). To be noted: 50 µM.
As to `O=C(C[C@H]1CC[C@@H](NC(=O)CN2CCOCC2)[C@H](CO)O1)NCCc1ccccc1`, the growth inhibition call is “inactive”.

As for `Cc1noc(C)c1NC(=O)N(C)C[C@@H]1Oc2c(NC(=O)c3ccncc3)cccc2C(=O)N([C@@H](C)CO)C[C@H]1C`, the growth inhibition call was “inactive”.

`C[C@@H](O)COC[C@H]1O[C@@H]2O[C@H]3[C@H](O)[C@@H](O)[C@@H](O[C@H]4[C@H](O)[C@@H](O)[C@@H](O[C@H]5[C@H](O)[C@@H](O)[C@@H](O[C@H]6[C@H](O)[C@@H](O)[C@@H](O[C@H]7[C@H](O)[C@@H](O)[C@@H](O[C@H]8[C@H](O)[C@@H](O)[C@@H](O[C@H]1[C@H](O)[C@H]2O)O[C@@H]8COC[C@@H](C)O)O[C@@H]7COC[C@@H](C)O)O[C@@H]6COC[C@@H](C)O)O[C@@H]5COC[C@@H](C)O)O[C@@H]4COC[C@@H](C)O)O[C@@H]3COC[C@@H](C)O`: the growth inhibition call was “inactive”.

For `Cc1noc(C)c1S(=O)(=O)N(C)C[C@@H]1OCCCC[C@@H](C)Oc2ccc(NC(=O)Nc3ccc(C(F)(F)F)cc3)cc2C(=O)N([C@@H](C)CO)C[C@@H]1C`, the growth inhibition call is “inactive”.

Take `CCOc1nc2cccc(C(=O)O)c2n1Cc1ccc(-c2ccccc2-c2nnn[nH]2)cc1`: the growth inhibition call was “inactive”.

As to `O=C(N[C@H](c1ccc(F)cc1)c1ccc2ccccc2n1)C1CCN(Cc2ccc(Oc3ccccc3)cc2)CC1`, the growth inhibition call was “inactive”.

Consider `CO[C@@]12[C@@H]3N[C@@H]3CN1C1=C(C(=O)C(N)=C(C)C1=O)[C@@H]2COC(N)=O`, for which the growth inhibition call is “active”.

Take `CC(C)(C)CC(C)(C)c1ccc(OCCOCC[N+](C)(C)Cc2ccccc2)cc1.[Cl-]`: the growth inhibition call was “active”.

For `COc1ccc(NC(=O)Nc2cccc3c2O[C@H](CN(C)C(=O)Nc2ccc(C(F)(F)F)cc2)[C@@H](C)CN([C@@H](C)CO)C3=O)cc1`, the growth inhibition call is “inactive”.

Take `COc1ccc(NC(=O)N(C)C[C@@H]2OCCCC[C@H](C)Oc3ccc(NC(=O)c4ccncc4)cc3C(=O)N([C@H](C)CO)C[C@@H]2C)cc1`: the growth inhibition call is “inactive”.

`O=C(/C=c1/nc2c([nH]c1=O)=NON2)c1ccccc1`: the growth inhibition call is “active”.

As to `Cc1noc(C)c1S(=O)(=O)N(C)C[C@H]1Oc2ccc(NS(=O)(=O)c3ccccc3)cc2CC(=O)N([C@H](C)CO)C[C@@H]1C`, the growth inhibition call was “inactive”.

With `Cc1ccc(S(=O)(=O)N(C)C[C@@H]2Oc3ncc(C#CCC(C)C)cc3C(=O)N([C@@H](C)CO)C[C@H]2C)cc1`, the growth inhibition call was “inactive”.

For `COc1cc(Cl)ccc1Oc1ccc(Cl)cc1Cl`, the growth inhibition call was “inactive”.

Turning to `C[C@@H]1CN([C@H](C)CO)C(=O)CCCn2nncc2CO[C@H]1CN(C)C(=O)Nc1cccc(C(F)(F)F)c1`, the growth inhibition call was “active”.

In the case of `CN1C(=O)c2cc(NS(C)(=O)=O)ccc2OC[C@H]2O[C@@H](CC(=O)N3CCOCC3)CC[C@H]21`, the growth inhibition call was “inactive”.

As for `CCCCC[C@@H](O)C[C@@H](O)CC(=O)O[C@@H](CCCCC)C[C@@H](O)CC(=O)OC[C@@H](O)[C@@H](O)[C@@H](O)[C@@H](O)CO`, the growth inhibition call was “inactive”.

Take `C[C@@]1(F)[C@H](O)[C@@H](CO)O[C@H]1n1ccc(N)nc1=O`: the growth inhibition call was “inactive”.

With `CC(C)NC(=O)Nc1cccc2c1O[C@H](CN(C)S(=O)(=O)c1ccc(F)cc1)[C@H](C)CN([C@H](C)CO)C2=O`, the growth inhibition call is “inactive”.

`CCCCc1cc(CCCC)n2nc(-c3ccccc3)cc2n1`: the growth inhibition call is “inactive”.

In the case of `C[C@@H]1CCCCO[C@@H](CN(C)C(=O)C2CCCCC2)[C@@H](C)CN([C@@H](C)CO)C(=O)c2cc(NC(=O)Nc3ccc(C(F)(F)F)cc3)ccc2O1`, the growth inhibition call was “inactive”.

`Cc1noc(C)c1S(=O)(=O)N(C)C[C@@H]1OCCCC[C@H](C)Oc2ccc(NC(=O)Nc3cccc4ccccc34)cc2C(=O)N([C@H](C)CO)C[C@H]1C`: the growth inhibition call was “inactive”.

Consider `C[C@@H]1CN([C@H](C)CO)C(=O)c2cccc(NS(C)(=O)=O)c2O[C@@H]1CN(C)S(=O)(=O)c1ccc(F)cc1`, for which the growth inhibition call is “inactive”.

Turning to `C[C@@H]1CCCCO[C@@H](CN(C)C(=O)C2CCCCC2)[C@H](C)CN([C@@H](C)CO)C(=O)c2cc(NC(=O)Nc3cccc4ccccc34)ccc2O1`, the growth inhibition call was “inactive”.

For `O=C1O[C@H](c2ccccc2)[C@H](c2ccccc2)N2[C@H]1[C@@H](C(=O)N1CCN(c3ncccn3)CC1)[C@]1(C(=O)Nc3ccc(C#CC4=CCCCC4)cc31)[C@H]2c1ccc(O)cc1`, the growth inhibition call is “inactive”.

Regarding `C[C@@H]1CN([C@@H](C)CO)C(=O)Cc2cc(NC(=O)CCN3CCOCC3)ccc2O[C@@H]1CN(C)S(=O)(=O)c1ccc(Cl)cc1`, the growth inhibition call was “inactive”.

On to `COC(=O)[C@@H](N)Cc1ccc(-n2cc(CCC(=O)NO)nn2)cc1`, for which the growth inhibition call is “active”.

For `CCCCN(CCCC)CCCOC(=O)c1ccc(N)cc1.O=S(=O)(O)O`, the growth inhibition call was “inactive”.

With `CN(C)CC(=O)N[C@H]1CC[C@@H](CC(=O)O)O[C@H]1CO`, the growth inhibition call was “inactive”.

Consider `CC[C@H](C)[C@H](N)C1=N[C@H](C(=O)N[C@@H](CC(C)C)C(=O)N[C@@H]2CCC(=O)[O][Zn][O]C(=O)C[C@H]3NC(=O)[C@H](Cc4c[nH]cn4)NC(=O)[C@@H](Cc4ccccc4)NC(=O)[C@H]([C@@H](C)CC)NC(=O)[C@@H](CCCN)NC(=O)[C@H](CCCCNC(=O)[C@H](CC(N)=O)NC3=O)NC(=O)[C@H]([C@@H](C)CC)NC2=O)CS1`, for which the growth inhibition call was “active”.

On to `Cc1ccc(S(=O)(=O)Nc2cccc3c2O[C@H](CN(C)C(=O)Nc2cccc4ccccc24)[C@@H](C)CN([C@@H](C)CO)C3=O)cc1`, for which the growth inhibition call is “inactive”.

On to `COc1cc(O)c(C(=O)O)c(O)c1`, for which the growth inhibition call was “inactive”.

`C=CCOC(=O)[C@@H]1[C@H]2C(=O)O[C@H](c3ccccc3)[C@H](c3ccccc3)N2[C@H](c2ccc(OCCOC(=O)[C@@H]3C[C@@H]4C(=O)N[C@@H](Cc5ccccc5)C(=O)N4[C@@H]3c3ccc(O)cc3)cc2)[C@@]12C(=O)Nc1ccccc12`: the growth inhibition call is “inactive”.

As to `C#CCn1c(=O)c2c(OC)ccnc2n(C)c1=O`, the growth inhibition call was “inactive”.

In the case of `O=C(NC1CC1)[C@@H]1c2ccccc2C(=O)N(Cc2cc(F)cc(C(F)(F)F)c2)[C@H]1c1ccc(CO)cc1`, the growth inhibition call was “inactive”.

`COc1ccc2c3c([nH]c2c1)[C@H](CO)N(C[C@]13CCN(CC1)Cc1ccc(cc1)F)C(=O)Nc1ccc(cc1)F`: the growth inhibition call is “inactive”.

Turning to `COc1ccc(S(=O)(=O)N(C)C[C@@H]2OCCCC[C@@H](C)Oc3ccc(NC(=O)Nc4c(C)noc4C)cc3C(=O)N([C@H](C)CO)C[C@H]2C)cc1`, the growth inhibition call was “inactive”.

For `O=C(C[C@@H]1CC[C@H]2[C@@H](COC[C@@H](O)CN2C(=O)Nc2cccc(Cl)c2)O1)NCCCN1CCOCC1`, the growth inhibition call was “active”.

As to `CCCCCCCc1c(C)c(O)cc2c1[nH]c1ccccc12`, the growth inhibition call was “inactive”.

Take `C[C@@H]1CN([C@@H](C)CO)C(=O)c2cc(C#CC3(O)CCCC3)cnc2O[C@@H]1CN(C)S(=O)(=O)c1ccc(F)cc1`: the growth inhibition call was “inactive”.

Take `NCC[C@H](O)C(=O)N[C@@H]1C[C@H](N)[C@@H](O[C@H]2O[C@H](CN)[C@@H](O)[C@H](O)[C@H]2O)[C@H](O)[C@H]1O[C@H]1O[C@H](CO)[C@@H](O)[C@H](N)[C@H]1O`: the growth inhibition call is “active”.

Consider `C[C@H]1CCCCO[C@H](CN(C)C(=O)Cc2ccccc2)[C@@H](C)CN([C@@H](C)CO)C(=O)c2cc(NC(=O)Nc3ccc(F)cc3)ccc2O1`, for which the growth inhibition call was “inactive”.

Take `COCC#Cc1ccc([C@H]2[C@H](CO)N3C(=O)CN(C(=O)C4CCOCC4)C[C@@H]23)cc1`: the growth inhibition call was “inactive”.

As to `C[C@@H]1CCCCO[C@@H](CN(C)CC2CC2)[C@H](C)CN([C@@H](C)CO)C(=O)c2cc(NC(=O)Nc3ccc(C(F)(F)F)cc3)ccc2O1`, the growth inhibition call was “inactive”.

Turning to `COC(=O)[C@@H]1N2C(=O)[C@@H](N3CC4=C[C@@H](C5CC5)n5c(=O)n(C)c(=O)n5[C@@H]4[C@@H]3[C@@H](O)Cc3ccccc3)[C@H]2SC1(C)C`, the growth inhibition call was “inactive”.

Consider `C[C@H](CO)N1C[C@H](C)[C@@H](CN(C)C(=O)C2CCOCC2)Oc2ncc(C#Cc3ccccc3F)cc2C1=O`, for which the growth inhibition call was “inactive”.

With `CCCC(=O)Nc1ccc2c(c1)OC[C@@H](C)N(C(=O)Cc1cccnc1)C[C@@H](C)[C@H](OC)CN(C)C2=O`, the growth inhibition call is “inactive”.

Consider `Cn1cnc(CCNC(=O)C[C@@H]2CC[C@H]3[C@@H](COC[C@@H](O)CN3C(=O)Nc3ccc(Cl)cc3)O2)c1`, for which the growth inhibition call is “inactive”.

Take `C[C@H]1CN([C@@H](C)CO)C(=O)c2cccc(NS(C)(=O)=O)c2O[C@@H]1CN(C)C(=O)Nc1ccc(C(F)(F)F)cc1`: the growth inhibition call is “inactive”.

For the compound `C[C@H](CO)N1C[C@H](C)[C@H](CN(C)C(=O)Nc2ccccc2)Oc2c(NC(=O)Nc3ccc(C(F)(F)F)cc3)cccc2C1=O`, the growth inhibition call is “inactive”.

In the case of `O=C1CN(/N=C/c2ccc([N+](=O)[O-])o2)C(=O)N1`, the growth inhibition call is “active”.

As to `COc1nc(N)nc2c1ncn2[C@@H]1O[C@H](CO)[C@@H](O)[C@@H]1O`, the growth inhibition call is “inactive”.

For `CC(=O)Oc1cc2c(c(C)c1OC(C)=O)CC=C1[C@@]2(C)CC[C@@]2(C)[C@H]3C[C@](C)(C(=O)O)CC[C@]3(C)CC[C@]12C`, the growth inhibition call is “active”.

As to `CCOC(=O)Nc1ccc(C)s1`, the growth inhibition call was “inactive”.

`CO[C@H]1C[C@H](O[C@H]2[C@H](C)[C@@H](O[C@H]3O[C@H](C)C[C@H](N(C)C)[C@H]3O)[C@@H](C)C[C@]3(CO3)C(=O)[C@H](C)[C@@H](O)[C@@H](C)[C@@H](C)OC(=O)[C@@H]2C)O[C@@H](C)[C@@H]1O`: the growth inhibition call is “active”.

As for `C[C@H]1CN([C@@H](C)CO)C(=O)Cc2cc(NC(=O)CCC(F)(F)F)ccc2O[C@H]1CN(C)S(=O)(=O)c1cn(C)cn1`, the growth inhibition call was “inactive”.

As to `C[C@H]1CCCCO[C@H](CN(C)C(=O)CCCN(C)C)[C@@H](C)CN([C@@H](C)CO)C(=O)c2cc(NC(=O)Nc3ccc(C(F)(F)F)cc3)ccc2O1`, the growth inhibition call is “inactive”.

For the compound `O=C(C[C@@H]1CC[C@@H]2[C@H](COC[C@@H](O)CN2C(=O)Nc2cccc(Cl)c2)O1)NCc1ccccc1F`, the growth inhibition call was “active”.

For the compound `C[C@H]1CN([C@@H](C)CO)C(=O)Cc2cc(NS(=O)(=O)c3cn(C)cn3)ccc2O[C@@H]1CN(C)S(C)(=O)=O`, the growth inhibition call is “inactive”.

`CN(C)CCOC(=O)COc1ccc(Cl)cc1.Cl`: the growth inhibition call is “inactive”.

Consider `O=c1cc(-c2ccccc2O)oc2cc(O)ccc12`, for which the growth inhibition call is “inactive”.

Regarding `O=C(C[C@@H]1CC[C@H]2[C@@H](COC[C@@H](O)CN2S(=O)(=O)c2ccc(Cl)cc2)O1)N1CCc2ccccc2C1`, the growth inhibition call is “inactive”.

With `O=C(C[C@H]1CC[C@H]2[C@@H](COC[C@@H](O)CN2C(=O)Nc2cc(Cl)cc(Cl)c2)O1)N1CCOCC1`, the growth inhibition call is “inactive”.

On to `C[C@H](CO)N1C[C@H](C)[C@H](CN(C)S(=O)(=O)c2cn(C)cn2)Oc2ccc(NC(=O)NC3CCCCC3)cc2C1=O`, for which the growth inhibition call is “inactive”.

Regarding `COc1cc(N2CCC(N)CC2)ccc1Nc1ncc(Cl)c(-c2c[nH]c3ccccc23)n1`, the growth inhibition call is “active”.

Take `C[C@@H]1CN([C@@H](C)CO)C(=O)CCCn2cc(nn2)CO[C@@H]1CN(C)Cc1ccc(C(=O)Nc2ccccc2N)cc1`: the growth inhibition call was “inactive”.
